Most compounds without a hit are left out; they make up all but 3.2% or so of the library.
GDH-TPI inh = GDH-TPI coupling enzyme inhibitors, primary screen, artefact control for M. tuberculosis FBA inhibitor project, biochemical, absorbance, full deck; AID 588335, 2011; inhibition, % at 4.8 µM; GDH-TPI coupled enzyme counterscreen, NADH absorbance; 1.2% of 360,000 active; in the data active = inhibition above about 30%;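 also: 0% = DMSO wells and 100% = wells lacking the enzyme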
Mtb FBA inh = Mtb FBA enzyme inhibitors, primary screen, biochemical, fluorescence, strain H37Rv; inhibition, % at 1 µM; Fructose-bisphosphate aldolase (Mycobacterium tuberculosis (strain ATCC 25618 / H37Rv)), …; purified M. tuberculosis FBA, fluorescence read-out; 2.3% of 360,000 active; in the data active = inhibition above about 27%;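 also: 0% = vehicle and 100% = reference inhibitor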
Target sequence (P9WQA3 whole entry, looked up): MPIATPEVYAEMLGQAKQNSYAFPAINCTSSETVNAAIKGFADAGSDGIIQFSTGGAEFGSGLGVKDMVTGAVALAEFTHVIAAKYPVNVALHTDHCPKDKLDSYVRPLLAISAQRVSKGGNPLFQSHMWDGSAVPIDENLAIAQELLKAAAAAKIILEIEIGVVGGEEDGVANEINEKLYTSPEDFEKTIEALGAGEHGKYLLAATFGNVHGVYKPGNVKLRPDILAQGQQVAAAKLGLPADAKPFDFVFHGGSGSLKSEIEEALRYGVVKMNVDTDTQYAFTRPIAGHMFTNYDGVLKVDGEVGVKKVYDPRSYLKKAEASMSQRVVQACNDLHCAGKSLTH
PriA SSB inh = inhibitors of Klebsiella pneumoniae PriA binding to SSB C-terminal tail, primary screen, biochemical, AlphaScreen; PriA–SSB C-terminal tail interaction (Klebsiella pneumoniae); AlphaScreen SSBct-PriA binding, biotinylated peptide; inhibition, % at 33 µM; 0.6% of 430,000 active; AID 1272365, 2023; in the data active = inhibition mostly above about 37%, no sharp cut-off; inactive = mostly below about 20%;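 also: plate controls were negative control peptide for no effect and reference peptide for full effect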
Mtb bLac sens = beta-lactam sensitization of Mtb H37Rv, H37Rv. M. tuberculosis H37Rv growth with meropenem, percent inhibition. inhibition, % at 25 µM. 0.27% of 330,000 active. AID 434955, 2010; call rule not given here;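 also: growth measured after seven days incubation then overnight dye step; 0% = bacteria only wells and 100% = bacteria with antibiotic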
Mtb UGM inh = M. tuberculosis UGM enzyme inhibitors, primary screen, biochemical, fluorescence polarization, single point; UDP-galactopyranose mutase (Mycobacterium tuberculosis (strain ATCC 25618 / H37Rv)), …; purified UGM, fluorescence polarization probe displacement; inhibition, % at 10 µM; 0.06% of 320,000 active; in the data active = inhibition above about 10%, passing the limit was not always enough; inconclusive = no clear call, values can overlap the other calls
Rv3671c inh = Rv3671c serine protease inhibitors, primary screen, biochemical, fluorescence polarization, M. tuberculosis H37Rv | 0.048% of 320,000 active | inhibition, % at 5.96 µM | P9WHR9; in the data active = inhibition above about 38%;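 also: extracellular domain of Rv3671c used as enzyme; 0% = enzyme with DMSO and 100% = no enzyme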
Starred values were filed as active, the others as inactive; i = inactive; ? = inconclusive; . = not tested or not shown; + = active, no number; ! = a repeat was not active.

SMILES	GDH-TPI inh	Mtb FBA inh	PriA SSB inh	Mtb bLac sens	Mtb UGM inh	Rv3671c inh
CCn1ccnc1CNC(=O)c1cc(COc2ccc(OC)c3ccccc23)on1	.	.	68*	.	.	.
O=C(N/N=C/c1ccc([N+](=O)[O-])o1)C(=O)Nc1ccc(C(=O)O)cc1	24	-3	i	100	5	4
CC(=O)OC1c2c(ccc3ccc(=O)oc23)OC(C)(C)C1OC(=O)CC(C)C (stereo not given)	11	16	4	7	0	-16
Cc1cc(N2CCOCC2)nc(Nc2ccc(NC(=O)CCCc3ccccc3)cc2)n1	.	.	-15	.	.	.
COc1ccc(/C=N/Nc2nnc(Cc3ccc(OC)c(OC)c3)c(=O)[nH]2)cc1OC	31	-1	.	2	0	-8
O=C1NC(=S)N/C1=C/c1cccnc1	45*	-1	-2	-9	-2	-2
CC(C)=CC(O)C/C(C)=C/COc1ccc2ccc(=O)oc2c1 (stereo not given)	17	83*	-17	-6	1	8
O=C1CCCC/C1=C\Nc1ccc(O)cc1	33*	2	.	18	4	-19
CCOc1cc(C(=O)NCCc2ccc3c(c2)CCCN3C)cc(OCC)c1OCC	.	.	36*	.	.	.
CCN(CC)S(=O)(=O)c1cccc(-c2cn3cc(C)ccc3n2)c1	-2	7	-5	17	-1	-9
O=[N+]([O-])c1ccccc1S(=O)(=O)N1CCc2ccccc2C1	1	0	-1	-10	1	4
COc1ccc(COc2cc(-c3cccc(OC)c3)nc3ccc(NC(=O)c4ccc(N(C)C)cc4)cc23)cc1	38*	8	2	-2	2	-61
COc1ccccc1N1CCN(c2cc(N3CCCC3)nc(C)n2)CC1	3	2	4	9	0	1
CCn1cc(C(=O)NCCC(C)C)c(=O)c2cc(F)c(N3CCN(C(=O)c4ccco4)CC3)cc21	-3	15	-1	54	3	-12
O=C(Cn1cc(-c2nc(-c3ccsc3)no2)ccc1=O)N1CCc2ccccc21	.	.	-9	.	.	.
Cc1cc(NCCCN2CCOCC2)n2c(nc3ccccc32)c1C#N	3	+	-5	-3	2	-7
c1ccc(-c2ccc(-c3ccccn3)nn2)nc1	.	.	106*	46	0	-7
N#Cc1nc(-c2ccco2)oc1N1CCN(c2ccccc2)CC1	9	1	38*	-9	1	4
CCCCN(CC)CCNC(=O)CCC(=O)Nc1ccc2nc(N3CCN(C)CC3)cc(C)c2c1	3	138*	-1	-6	8	6
Cc1ccc2nc(NC(=O)c3cccs3)sc2c1	21	4	-7	2	2	-32
CCn1c(-c2ccccc2)c(C(=O)O)c2ccccc21	-1	28*	1	10	1	-10
COC(=O)c1ccc(N=NN2CCCCCC2)cc1	32*	4	-11	2	0	-3
Cc1noc(/C=C/N(C)C)c1S(=O)(=O)N1CCCC(C(=O)NCc2ccc(Cl)cc2)C1 (stereo not given)	56*	-3	-2	-5	-1	-26
O=[N+]([O-])c1ccc(O)c(C=Nc2ccc3nc(-c4ccccc4)[nH]c3c2)c1	21	+	16	10	4	5
CCNc1nc(Cl)nc(-c2cn(-c3ccccc3)c3ccccc23)n1	28	6	16	45	-1	-7
SMILES	GDH-TPI inh	Mtb FBA inh	PriA SSB inh	Mtb bLac sens	Mtb UGM inh	Rv3671c inh
COc1cc(/C=C2\NC(=O)NC2=O)cc(Br)c1OC	32*	-2	-5	-2	-2	5
COc1ccc(S(=O)(=O)N2CCCC2)cc1C(=O)Nc1ccc(S(C)(=O)=O)cc1	.	.	-9	.	.	.
N#C/C(=C/c1cn(-c2ccccc2)nc1-c1cccc(S(=O)(=O)N2CCCC2)c1)C(=O)NCc1ccco1	31*	0	2	1	-4	-59
COc1ccccc1C1CC(c2ccco2)=NN1c1ccccc1 (stereo not given)	12	148*	-37	8	0	3
CCc1cc(C(=O)O)c(NC(=O)/C=C/c2ccc(OC)cc2)s1	74*	-1	-2	.	2	7
CN(C)[C@@H](CNS(=O)(=O)c1ccc(-c2ccccc2)cc1)c1ccsc1	.	.	-1	.	.	.
COc1ccc(N2CCN(c3oc(COc4ccccc4)nc3C#N)CC2)cc1	6	2	-20	3	0	1
CN(C)CCN(C(=O)Nc1ccc(C(C)(C)C)cc1)C1CCOCC1	.	.	-12	.	.	.
CN(C)c1ccc(CNCCC(Cc2ccccc2)c2ccco2)cc1 (stereo not given)	-2	-3	57*	55	1	9
CCCCC(=O)Nc1ccc(Cl)cn1	1	0	1	3	-2	-6
OC(c1ccccn1)(c1ccccn1)c1ccccn1	0	1	79*	2	-1	-9
COc1cc(C)ccc1OCCOc1ccccc1Cl	-5	118*	-19	62	0	-3
COc1cc2sc(-c3ccc(S(C)(=O)=O)cc3)c(-c3ccc4c(c3)OCO4)c2cc1OC	16	32*	-5	-3	-3	3
Oc1ccccc1-c1n[nH]c(-c2ccccn2)n1	.	.	94*	.	.	.
COc1ccc(/C=C/C(=O)NC(=S)NNC(=O)[C@H]2C[C@@H]2c2ccccc2)cc1OC	44*	1	-16	-3	1	-1
CCOC(=O)C1CCCC1=NNC(=O)CN(c1cc(OC)ccc1OC)S(=O)(=O)c1ccccc1 (stereo not given)	.	.	1	.	.	.
c1ccc(Nc2nc3ccccc3n3cnnc23)cc1	30	3	4	-8	2	-7
Cc1nc(-c2ccccc2NC(=O)COc2cccc(C(F)(F)F)c2)cs1	.	.	-25	.	.	.
CC(=C\C(=O)O)/C(=C\c1cccc2ccccc12)C(=O)O	31*	3	-3	17	2	7
CN(C)CCCN(C(=O)c1cc(-c2cccs2)nc2ccccc12)c1nc2c(F)cccc2s1	5	19	52*!	-8	1	-7
CCCN1CCCc2cc(CCNS(=O)(=O)c3cccc(Cl)c3)ccc21	.	.	64*	.	.	.
Cn1c(=O)n(Cc2ccccc2)c2ccccc21	6	1	-14	2	1	3
CC(=O)Nc1ccc(SCc2ccccc2F)nn1	.	.	-10	.	.	.
O=C(Nc1ccc2c(c1)OCCO2)c1ccc(Br)c(S(=O)(=O)N2CCOCC2)c1	36*	-5	4	.	.	.
CNC(=O)c1cccc(-c2noc(C3CN(S(=O)(=O)c4ccc(C)s4)C3)n2)c1	.	.	2	.	.	.
SMILES	GDH-TPI inh	Mtb FBA inh	PriA SSB inh	Mtb bLac sens	Mtb UGM inh	Rv3671c inh
CC(=CC(=O)c1ccc(Br)cc1)NNC(=O)c1ccccc1	.	.	-3	.	.	.
C=C(C)Cn1c(-c2ccc(N)cc2)nc2ccccc21	.	.	21	.	.	.
c1coc(C2Nc3ccccc3C3OCCC23)c1 (stereo not given)	-14	9	3	-7	1	-5
CCN(CC)c1ccc(C2C(C(=O)Nc3ccccn3)=C(C)NC3=C2C(=O)CC(C)(C)C3)cc1 (stereo not given)	-4	2	7	-3	-3	5
OCCNc1cnc2ccccc2n1	11	27	-13	-6	2	0
Cc1cc(-c2nn3c(-c4ccco4)nnc3s2)c2ccccc2n1	.	.	-2	.	.	.

Bioassay records: PubChem BioAssay, several laboratories
